Assay outcomes as filed in PubChem BioAssay.
HT1080 IDH1KD tx – HT-1080 IDH1 knockdown cell toxicity (counter line); HT-1080 IDH1 knockdown viability, ATP luminescence, 48 h; Potency, µM (doses to about 46.1 µM), for the others: at the top dose activity, negative = toxicity, hits mostly cytotoxic; 2% of 360,000 active; AID 686971;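 further: 0% = DMSO wells and -100% = cell-free medium wells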
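Using the IDH1-knockdown HT-1080 line run in the same batch and compound series as the NT line, viability after 48 h at 37 °C was determined by CellTiter-Glo luminescence and expressed as % activity.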
KB-V1 MDR tox – KB-V1 MDR subline cytotoxicity. KB-V1 MDR cells viability, CellTiter-Glo, 72 h. Potency, µM (top dose mostly 46.1 µM), actives largely listed as cytotoxic. 3.4% of 400,000 active. AID 1347076; further: nearly all actives have a fitted effect of over 60% in size
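KB-V1, DMEM (no phenol red) + 10% FBS; cpd pin-transferred, titration series; 72 h, 37 degrees C; CellTiter-Glo, luminescence. Data normalized, curve-fit.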
TDP1 cell CPT – growth inhibition of DT40 Tdp1-/-;hTDP1 cells with camptothecin (screen for TDP1 inhibitors); chicken DT40 Tdp1-/-;hTDP1 cells + 20 nM CPT, ATP luminescence, 48 h; Potency, µM (doses to about 46.2 µM), for inactives: top-dose activity change, negative = growth inhibition, hits mostly inhibitors; 12% of 420,000 active; further: nearly all actives have a fitted effect of over 55% in size
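Chicken DT40 Tdp1-/- cells complemented with human TDP1, 400 cells/well, exposed to compounds plus 20 nM camptothecin for at least 48 h at 37 C; viability read as ATP content by CellTiter-Glo luminescence.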
TDP1 cell noCPT – qHTS for Inhibitors of human tyrosyl-DNA phosphodiesterase 1 (TDP1): qHTS in cells in absence of CPT; Potency, µM (series often up to 46.2 µM), for the others: at the top dose activity change, negative = growth inhibition, hits mostly inhibitors; AID 686978, 2013; 15% of 420,000 active; DT40 Tdp1-/- hTDP1 cells, no CPT, ATP luminescence, 48 h; further: nearly all actives have a fitted effect of over 55% in size
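Growth of hTDP1-complemented DT40 Tdp1-knockout cells is measured by ATP luminescence after at least 48 hr compound exposure at 37 °C, with DMSO substituting for the 20 nM CPT used in the parallel screen.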
HT1080-NT tox – kills 2HG-producing HT-1080-NT fibrosarcoma cells; Potency, µM (series often up to 46.1 µM), for inactives: at the highest dose activity, negative = less viability, usual class: cytotoxic; 1.6% of 360,000 active; HT-1080-NT fibrosarcoma viability, CellTiter-Glo ATP luminescence, 48 h; AID 686970;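 further: NT is the 2HG producing partner of a matched IDH1 knockdown line; 0% = DMSO-treated cells and -100% = media-only wells without cells; nearly all actives have a fitted effect of over 55% in size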
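Fibrosarcoma NT cells, 750 per well in 5% FBS RPMI, were exposed to compound for 48 hours. Viability: CellTiter-Glo luminescence.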
KB-3-1 tox – KB-3-1 parental cell cytotoxicity; Potency, µM (titrated, usually from 46.1 µM), most hits filed as cytotoxic; 1.4% of 400,000 active; KB-3-1 viability, CellTiter-Glo ATP luminescence, 72 h; AID 1347075; further: nearly all actives have a fitted effect of over 60% in size
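Screening of KB-3-1 cells (DMEM, 10% FBS, phenol-red free) ran from lowest to highest compound concentration; after 72 h at 37 °C viability was read luminescently and curves fitted.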
* = called active by the depositor; i = inactive; u = inconclusive; x = no result given; ! = a repeat was not active; [ ] = dose if it differs, or a comment. Rows were chosen to be rich in hits. Some 19% of all compounds tested hit in one or more screens of this group. The call rests on the fitted dose curve; in most records, active means well fitted curve in the direction sought with a large enough effect; inconclusive means small, poorly fitted or top-dose-only effect, or another doubt; inactive means no such curve, though single readings can be large; an effect the other way counts as inactive or inconclusive. Unless noted, on the % scale 0 is the no-effect control and ±100 the full control effect; potency means the concentration at half of the fitted maximal effect.

SMILES | HT1080 IDH1KD tx | KB-V1 MDR tox | TDP1 cell CPT | TDP1 cell noCPT | HT1080-NT tox | KB-3-1 tox
COC(=O)C1=C(c2ccccc2OCc2ccccc2)C[C@@H]2CC[C@H]1N2C(=O)NCc1ccc(OC)c(OC)c1 | -17% | i | 16µM* | 21µM* | -1% | i
O=c1c(O)c(-c2ccc(O)c(O)c2)oc2c(O)c(O)cc(O)c12 | x | x | 18µM* | u | x | x
CC(=NCc1ccc2c(c1)OCO2)c1c(O)n(C)c(=O)n(C)c1=O | -26% | 21µM* | u | u | 2.5µM* | 8.2µM*
C#C[C@@]1(O)CCC2C3CCC4=C/C(=N/OCC(=O)NC(C(=O)NC(CC(C)C)C(=O)O)C(C)C)CC[C@]4(C)C3CC[C@@]21C (stereo partly specified) | -2% | u | -10% | 21% | -2% | i
CC12CC[C@H]3[C@@H](CCC4(O)C[C@H](O)CCC34/C=N/NC(=O)c3ccc(O)cc3)C1(O)CCC2C1=CC(=O)OC1 (stereo partly specified) | 6% | i | 1% | 1% | 0% | i
O=S(=O)(c1ccccc1)C1CN1c1c(F)c(F)c(F)c(F)c1F (stereo unspecified) | 8% | i | -19% | u | 5% | i
NC(N)=Nc1ccc2[nH]c3c(c2c1)C[C@@]1(O)[C@H]2Cc4ccc(O)c5c4[C@@]1(CCN2CC1CC1)[C@H]3O5 | 16µM* | i | 2.3µM* | 4.6µM* | 15µM* | u
CC(NS(C)(=O)=O)c1nnc2n1-c1ccc(Br)cc1C(c1ccccc1Cl)=NC2 (stereo unspecified) | -6% | i | 7% | u | 0% | i
COc1ccc(C2NCc3ccccc3-n3cccc32)cc1 (stereo unspecified) | -17% | i | u | u | -5% | i
COc1ccc(NC(=O)CSc2oc(-c3cccs3)nc2S(=O)(=O)c2ccccc2)c(OC)c1 | x | i | 21µM* | 23µM* | x | i
N#CC(C#N)=Cc1cc(O)c(O)c(O)c1 | x | x | 9.4µM* | 15µM* | x | x
O=c1[nH]c(=O)n(-c2ccc(Br)cc2)c(O)c1C=NCCN1CCCCC1 | 13% | i | 24% | 2% | 0% | i
Cc1ccccc1-c1nc(CS(=O)CC(=O)N2CCN(c3cc(Cl)ccc3C)CC2)c(C)o1 (stereo unspecified) | x | i | 16µM* | 13µM* | x | i
O=C(CN1CC=C(c2ccccc2)CC1)Nc1cc(Cl)ccc1Cl | 8% | u | u | 16µM* | 5% | i
COC(=NC1CCCCC1)C(O)c1c[nH]c2ccccc12 (stereo unspecified) | 4% | i | -4% | -12% | -8% | i
COc1ccc(-n2nnnc2C(CCSC)N2CCC(n3c(=O)[nH]c4ccccc43)CC2)cc1 (stereo unspecified) | u | i | u | 21µM* | u | i
O=C(CSc1nc(-c2ccccc2)c(-c2ccccc2)[nH]1)Nc1nccs1 | u | i | u | u | u | i
O=C(NCCc1ccccc1)c1ccc(CSc2nc3cccnc3n2Cc2ccc(F)cc2)cc1 | x | i | u | 15µM* | x | i
C/C(=C/CCC(C)[C@H]1CC[C@@]2(C)C3=C(CC[C@]12C)[C@@]1(C)CCC(=O)C(C)(C)[C@@H]1CC3)C(=O)O (stereo partly specified) | 6% | i | u | u | 3% | i
CCCCOC1NC(=O)NC(=O)C1(F)C(=O)OCC (stereo unspecified) | -24% | i | u | u | -16% | i
CCS(=O)(=O)Nc1ccc(C2=NN(C(=O)c3ccco3)C(c3ccc(Cl)o3)C2)cc1 (stereo unspecified) | -28% | i | u | 23µM* | -18% | u
C[C@H](CO)N1C[C@H](C)[C@H](CN(C)C(=O)Oc2cccc3ccccc23)OCc2cnnn2CCCC1=O | 0% | i | -5% | -19% | 0% | i
Clc1cncc(N2CCNCC2)n1 | x | x | -5% | -16% | x | x
C=CCN1C(=O)NC(=O)/C(=C\c2ccc(-c3ccccc3[N+](=O)[O-])o2)C1=O | u | i | u | 18µM* | u | i
Cc1ccc(NC(=O)C2CCCN2S(=O)(=O)c2ccc3c(c2)CCCC(=O)N3)cc1Cl (stereo unspecified) | x | i | 16µM* | u | x | i
SMILES | HT1080 IDH1KD tx | KB-V1 MDR tox | TDP1 cell CPT | TDP1 cell noCPT | HT1080-NT tox | KB-3-1 tox
O=CC=O | x | x | 11% | -19% | x | x
CC1(C)Cc2c(c(N3CCOCC3)nc3sc4c(NCc5ccccc5)nnnc4c23)CS1 | -11% | i | 16µM* | 23µM* | 0%[9.24 µM] | u
COc1ccc(-c2nn(Cc3ccccc3)cc2C(=O)NC2CC2)cc1OC | -15% | i | 5% | 14% | 7% | i
Cc1ccsc1-c1nc(CSCC(=O)N2CCC3(CC2)OCCO3)c(C)o1 | -11% | u | 23µM* | 16µM* | 0% | i
COc1cc(C2Nc3c(C)cc(C)cc3-c3cc(C)nn32)cc(OC)c1O (stereo unspecified) | x | u | 5.8µM* | 4.1µM* | x | u
CC1CC(Cl)CCC1C(=O)OC(C)(C)C (stereo unspecified) | x | x | 11% | 10% | x | x
C[C@H](CO)N1C[C@H](C)[C@H](CN(C)C(=O)N[C@H](C)c2ccccc2)OCc2ccccc2-c2c(n(C)c3ccccc23)C1=O | -8% | i | 23µM* | 16µM* | -3% | u
CC(=O)Nc1cc(-c2ccc(C(=O)NC3CC3)cc2)cn2c(-c3ccc(F)c(Cl)c3)cnc12 | 18µM* | u | u | 15µM* | u | i
CCOc1ccc(NCc2cccn2-c2nnc(N3CCC(C(=O)NC(C)c4ccccc4)CC3)s2)cc1 (stereo unspecified) | x | x | 21µM* | 8.2µM* | x | x
OC(Cn1c2ccccc2c2ccccc21)C[n+]1cccc2ccccc21 (stereo unspecified) | 20µM* | i | 18µM* | 16µM* | -7%[9.24 µM] | u
